NS1 inh: blocks influenza NS1 protein function | AID 2326 | Potency, µM (series often up to 46.1 µM), for the others: top-dose activity, positive = more growth | 270,000 compounds, 0.4% hits; calls by dose curve; further: potency means the concentration at half of the fitted maximal effect; actives are rising curves; nearly all actives have a fitted effect of over 50% in size
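Growth recovery, yeast-based: influenza A NS1 expressed in S. cerevisiae causes slow growth, and suppressors are detected by OD600. The parent strain without NS1 is used as positive control.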
Cycloheximide cs: counter-screen for Shiga toxin inhibitors: cycloheximide protein synthesis inhibition; cell reporter, cycloheximide protein synthesis inhibition counterscreen; max response, %; 300,000 compounds, 12% hits; in the data active means max response mostly above about 13%, no sharp cut-off; inactive means mostly below about 14%; further: read at 38.3 µM for the half of the compounds with a filed dose; 0% is about no effect
Pf growth 96h: P. falciparum growth inhibition at 96 hours. AID 504834. P. falciparum luciferase reporter growth, 96 h. Potency, µM (doses to about 28.7 µM), for inactives: at the highest dose activity change, negative = inhibition, usual class: inhibitors. 320,000 compounds, 6.9% hits; further: potency means the concentration at half of the fitted maximal effect; on the % scale 0 is the no-effect control and ±100 the full control effect
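Parasite growth measured via integrated firefly luciferase reporter in P. falciparum. Infected erythrocytes at 2% hematocrit, 0.05% parasitemia final were treated 96 hours at 37 C under 5% CO2, and luminescence was read.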
Shiga inhibitor: inhibitors of Shiga toxin in Vero cells. Vero cells, Shiga toxin protein synthesis inhibition reporter. 290,000 compounds, 9.2% hits. inhibition, % at 38.7 µM; in the data active means inhibition mostly above about 28%, no sharp cut-off; inactive means mostly below about 43%; further: 0% is about no effect
Pf growth 48h: inhibits P. falciparum growth in the first generation, 48 h | P. falciparum luciferase growth in erythrocytes, 48 h | 310,000 compounds, 5.9% hits | Potency, µM (titrated, usually from 28.7 µM), for the others: at the highest dose activity change, negative = inhibition, usual class: inhibitors | AID 504832; further: potency means the concentration at half of the fitted maximal effect; on the % scale 0 is the no-effect control and ±100 the full control effect
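In quantitative HTS format, infected erythrocytes bearing luciferase-reporter parasites were treated for a single generation at 37 C. Luminescence after adding detection reagent served as the growth measure.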
Numbers without * were called inactive; ? = inconclusive; . = no result shown; + = active, no number. Compounds with a hit are over-represented: about 21% of the library has one in this group of screens. Unless noted, the call rests on the fitted dose curve; in most records, active means well fitted inhibition curve with a large enough effect; inconclusive means small, poorly fitted or top-dose-only effect, or another doubt; inactive means no such curve, though single readings can be large or run the other way.

SMILES	NS1 inh	Cycloheximide cs	Pf growth 96h	Shiga inhibitor	Pf growth 48h
COc1ccc(C(CCNC(C)c2ccccc2)c2ccc(F)cc2)cc1 (stereo unspecified)	-11.5%	-8.2	?	-18.8	?
Cc1ccc(C(=O)N2CCN(c3ccc([N+](=O)[O-])c(NCc4ccco4)c3)CC2)cc1	10.8%	2.0	4.65µM*	-10.3	?
CC(=O)c1c(C(C)=O)c(C)n(-c2nc(-c3ccc(C)c(C)c3)c(C)s2)c1C	-15.6%	1.5	-17.9%	6.5	11.7µM*
CCOC(=O)CNC(=O)CNC(=O)c1nn(-c2ccc(OC)c(OC)c2)c(=O)c2ccccc12	-2.3%	-2.8	-5.8%	-5.5	15.5%
O=C(O)CCC(=O)Nc1ccc(-c2nnc(-c3ccco3)o2)cc1	-5.8%	-2.5	1.9%	4.2	.
CC1CCN(c2ccc(C(F)(F)F)cc2N)CC1	.	17.4*	-3.2%	34.0	19.5%
O=C(Nc1nc2ccccc2n1CCN1CCCCC1)C1CCCCC1	2.7%	-4.2	?	-10.3	?
Cc1ccccc1CN1C(=O)c2ccccc2Sc2ccc(C(=O)NCCN3CCOCC3)cc21	-2.8%	-3.2	?	8.8	8.28µM*
Cc1cccc(C(=O)N2CCN(c3ccc([N+](=O)[O-])c(NCc4ccco4)c3)CC2)c1	3.5%	0.9	11.7µM*	15.4	?
COc1ccc2c(c1)CCc1cnc(N)nc1-2	-0.7%	11.8*	?	19.4	29.9%
O=C(CC(=O)NCc1cccnc1)NCc1cccnc1	2.7%	-4.6	10.4µM*	-12.0	7.5%
N#Cc1ccc(OCC(=O)NC2=NCCS2)cc1	.	23.0	24.7%	51.1	24.6%
CCCCCCCn1c(NC(=O)CC)nc2ccccc21	-92.6%	-2.4	0.928µM*	-2.4	1.85µM*
CN(C)S(=O)(=O)c1cccc(NC(=O)CN2C(=O)NC(Cc3ccccc3)C2=O)c1 (stereo unspecified)	.	.	-20.6%	.	-7.3%
Cc1noc(C)c1C(=O)N(CC(=O)Nc1ccccc1Br)Cc1ccco1	.	.	-9.4%	.	4.6%
CC(CN1CCCCC1)OC(=O)c1ccc2c(c1)OCO2 (stereo unspecified)	-6.3%	25.2*	-16.5%	24.4	-7.6%
O=C(Nc1ccccc1NC(=O)c1c(F)cccc1F)c1c(F)cccc1F	2.8%	-5.4	-4.0%	10.2	-7.6%
NNc1nc2cc3c(cc2s1)OCCO3	0.1%	31.9*	-4.6%	63.8*	13.0%
COC(=O)NCC(c1cccnc1)N1CCN(c2ccccc2)CC1 (stereo unspecified)	2.6%	-3.5	-8.6%	4.4	-11.7%
NC(=O)N/N=C/c1ccccc1OCC(=O)NCc1ccccc1	-7.7%	-3.1	-30.0%	-6.6	6.4%
CCOC(=O)C(=CNc1nc(-c2ccccc2)c(C(=O)Nc2ccc(-c3ccccc3)cc2)s1)C(=O)OCC	9.0%	-8.2	14.7µM*	5.8	?
C(=N\Nc1nc2ccccc2s1)/c1ccco1	4.3%	44.1*	25.7%	45.0*	111.5%
COc1ccccc1/C=C/C1(C(=O)NC2CCCC2)CC(=O)N1c1ccc(F)cc1 (stereo unspecified)	-6.6%	1.6	31.8%	14.1	10.4µM*
CC(=O)c1cc(-c2ccccc2)n(CCC(=O)NC2CCCCC2)c1C	2.3%	-3.3	10.4µM*	7.5	2.8%
COc1cc(C2N(c3ccccc3)CCN2c2ccccc2)ccc1OC(C)=O	?	47.1*	-13.8%	55.9	20.1%
SMILES	NS1 inh	Cycloheximide cs	Pf growth 96h	Shiga inhibitor	Pf growth 48h
Cc1oc(=O)c(NC(=O)c2ccccc2)cc1C(=O)c1ccccc1	-106.8%	63.7*	35.0%	100.8*	90.0%
CC(=O)Oc1c(C)cc(Cl)cc1C(=O)Nc1ccc([N+](=O)[O-])cc1Cl	-65.2%	74.2*	30.7%	128.3*	?
CCCn1c(=O)[nH]c(=O)c2c1nc(-c1ccccc1)n2CCN1CCOCC1	5.3%	3.7	.	-5.2	-11.6%
COc1ccc(CN2CCNC(=O)C2CC(=O)NCC2CCOCC2)cc1C (stereo unspecified)	1.1%	-1.8	6.2%	-4.1	0.1%
CCCCNC(=S)Nc1ccc(Cl)cc1	-23.2%	15.7	30.5%	45.2*	22.4%
CC(NS(=O)(=O)CCNC(=O)c1ccccc1)c1ccccc1 (stereo unspecified)	.	.	31.9%	.	5.7%
O=C(O)Cn1cc(C(=S)N2CCOCC2)c2ccccc21	2.0%	-2.6	.	-15.1	-2.2%
Cc1cccc(N2C(=O)CN(Cc3ccccc3)C2=S)c1	0.6%	-2.1	0.0%	22.5	.
CCOC(=O)c1c(C)n(C)c2c1cc(OC(C)=O)c1ccccc12	9.0%	-1.3	65.8%	-23.5	40.1%
O=c1cc(N2CCNCC2)oc2c(-c3ccccc3)cccc12	.	0.1	.	-7.3	.
CCC(C(=O)Nc1ccccc1F)n1nc(C)c2c(C)n(-c3ccccc3)nc2c1=O (stereo unspecified)	9.3%	-0.8	14.7µM*	-5.3	?
COC(=O)C1=C(c2ccc(F)cc2OCc2ccccc2)C[C@@H]2CC[C@H]1N2C(=O)NCCc1ccc(F)cc1	.	.	?	.	11.7µM*
CC(C)(C)NC(=O)CSc1nc(Cc2ccccc2)nc2ccccc12	-21.6%	-5.0	13.1µM*	-0.6	-16.7%
Cc1nc2cc(NC(=O)c3ccc([N+](=O)[O-])s3)ccc2s1	-8.4%	34.3*	?	52.3*	?
O=C(Nc1ccc2sccc2c1)c1cccc(N2C(=O)CCC2=O)c1	-6.0%	37.2*	59.8%	91.7*	5.2%
CCOC(=O)N1CCN(C(=O)CCSc2ccc(C)cc2)CC1	0.4%	8.6*	.	+	7.1%
Cc1noc(NS(=O)(=O)c2ccc(N/C=C/C(=O)c3ccc4c(c3)OCO4)cc2)c1C	-39.5%	59.1*	?	120.2*	48.3%
COc1ccc(N2CCN(C(=O)C(=O)c3cn(CC(=O)N4CCCCCC4)c4ccccc34)CC2)cc1	-0.4%	-2.1	10.4µM*	-1.0	?
CC(=O)Nc1ccc(C(=O)Nc2ccc(S(=O)(=O)Nc3nccc(C)n3)cc2)cc1	22.4%	-3.4	0.0%	-1.3	17.1%
CC(/C=C1\SC(=O)N(CC(=O)Nc2ccc(O)cc2)C1=O)=C\c1ccccc1	?	29.1	-15.6%	40.4*	-10.3%
CCOc1cccc(CN2CCCC(N3CCc4ccccc4C3)C2)c1O (stereo unspecified)	-3.1%	-1.0	-19.4%	3.6	1.65µM*
CCOc1cccc(CN2CCN(c3cccc(C(F)(F)F)c3)CC2)c1O	15.7%	3.9	.	23.2	2.33µM*
Cc1cccnc1CCNC(=O)CCc1nnc(CCc2ccccc2)o1	3.8%	9.0	?	6.8	2.7%
CN1/C(=C\C(=O)C[n+]2cccc(C(N)=O)c2)C(C)(C)c2ccccc21	.	4.1	?	-5.1	?
C=CCn1c(SCc2nc3ccccc3c(=O)[nH]2)nnc1-c1cc2cc(Cl)ccc2o1	?	3.7	?	-19.7	0.1%
COc1ccc(CNCCC(c2ccccc2)c2ccc(OC(C)C)cc2)cc1OC (stereo unspecified)	-5.7%	-10.1	?	-7.2	9.28µM*
Cc1ccc(NCC(=O)N/N=C/c2cc3ccccc3nc2Cl)cc1	15.9%	12.4	39.6%	21.5	?
O=C(CN(Cc1ccccc1Cl)C(=O)CCC(=O)Nc1nccs1)NCC1CCCO1 (stereo unspecified)	-3.8%	-3.7	?	-5.6	6.6%
